Values joined by “and” are separate entries in the source; they are usually repeats but may differ in a detail not shown here. Equal values may be shown once. Results filed as inconclusive are left out. Some structures have more than one record in an assay (separate samples or runs), and their calls can disagree. Active and inactive are the calls of the source. The call rests on the fitted dose curve; in most records, active means well fitted curve in the direction sought with a large enough effect in the repeat runs; inconclusive means weak or mixed curves; inactive means no such curve, though single readings can be large; an effect the other way counts as inactive or inconclusive.

Consider 11 compounds from PubChem BioAssay (Tox21).

Test [1] in a line: qHTS RealTime-Glo MT Cell Viability Assay in HepG2 cells - 40 hour (AID 1224870). Further: nearly all actives have a fitted effect of over 50% in size. The procedure, abridged:
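HepG2 cells mixed with RealTime-Glo MT reagents (NanoLuc plus cell-permeant prosubstrate) were seeded at 600 cells/well, incubated 5 h at 37 C/5% CO2, then pinned with compounds in DMSO; nonlytic luminescence tracked viability during 40 h treatment.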
Background: qHTS replaces the single test concentration by a dilution series.

A short description of test [2]: A CellTox Green Cytotoxicity Assay to monitor cytotoxicity in HEK293 cells - 40 hour (AID 1224871). Further: nearly all actives have a fitted effect of over 45% in size. Further: potency means the concentration at half of the fitted maximal effect. An outline of the steps:
(§1)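 Tox21 screen in HEK293: membrane-impermeant cyanine dye fluoresces on binding dead-cell DNA; compound pinned 5 h post-seeding, plates held at 37 C, signal read repeatedly through 40 h.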

A short description of test [3]: qHTS RealTime-Glo MT Cell Viability Assay in HEK293 cells - 16 hour (AID 1224872). Further: top concentration of the series differs between compounds; nearly all actives have a fitted effect of over 50% in size. The procedure, abridged: (§2)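 Luminescence generated by NanoLuc from substrate produced by living HEK293 cells served as the viability signal. Each value reflects the reading at its stated time point during continuous 40 h compound exposure at 37 C.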
The nature of test [4]: qHTS RealTime-Glo MT Cell Viability Assay in HEK293 cells - 40 hour (AID 1224874). Further: nearly all actives have a fitted effect of over 50% in size. Particulars: RealTime-Glo luminescence; max response: stronger effect = lower value. An outline of the steps: (§3)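 HEK293 + NanoLuc + prosubstrate, 600 cells/well; 5 h, 37 C/5% CO2; compound 23 nL in DMSO by pintool; 37 C; luminescence read at 0, 8, 16, 24, 32 and 40 h time points.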
The nature of test [5]: A CellTox Green Cytotoxicity Assay to monitor cytotoxicity in HEK293 cells - 24 hour (AID 1224875). Further: series mostly up to about 77 µM; nearly all actives have a fitted effect of over 45% in size. The procedure, abridged: as §1
The nature of test [6]: A CellTox Green Cytotoxicity Assay to monitor cytotoxicity in HepG2 cells - 16 hour (AID 1224876). Further: nearly all actives have a fitted effect of over 45% in size. Further: potency means the concentration at half of the fitted maximal effect. An outline of the steps:
(§4)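 Measurements at 0, 8, 16, 24, 32 and 40 h of treatment captured CellTox Green fluorescence in HepG2 cells that had been co-plated with reagent and preincubated 5 h at 37 C/5% CO2.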

A short description of test [7]: qHTS RealTime-Glo MT Cell Viability Assay in HepG2 cells - 32 hour (AID 1224877). Further: nearly all actives have a fitted effect of over 55% in size. The procedure, abridged: (§5)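 Tox21 10K library screened in qHTS format on HepG2 cells carrying RealTime-Glo reagents. Compounds were added after a 5 h preincubation, and the luminescent signal from continuous culture was measured repeatedly during 40 h treatment.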
The nature of test [8]: A CellTox Green Cytotoxicity Assay to monitor cytotoxicity in HepG2 cells - 24 hour (AID 1224878). Further: nearly all actives have a fitted effect of over 45% in size. Further: potency means the concentration at half of the fitted maximal effect. The procedure, abridged:
as §4

Test [9] is described as follows: A CellTox Green Cytotoxicity Assay to monitor cytotoxicity in HepG2 cells - 40 hour (AID 1224879). Further: nearly all actives have a fitted effect of over 40% in size. Further: potency means the concentration at half of the fitted maximal effect. An outline of the steps: as §4
Test [10] is described as follows: A CellTox Green Cytotoxicity Assay to monitor cytotoxicity in HepG2 cells - 0 hour (AID 1224882). Further: nearly all actives have a fitted effect of over 35% in size. Further: potency means the concentration at half of the fitted maximal effect. An outline of the steps: as §4
Test [11] can be described thus: A CellTox Green Cytotoxicity Assay to monitor cytotoxicity in HepG2 cells - 32 hour (AID 1224883). Further: nearly all actives have a fitted effect of over 50% in size. Further: potency means the concentration at half of the fitted maximal effect. The procedure, abridged: as §4
A short description of test [12]: A CellTox Green Cytotoxicity Assay to monitor cytotoxicity in HEK293 cells - 8 hour (AID 1224884). Further: nearly all actives have a fitted effect of over 35% in size. Further: potency means the concentration at half of the fitted maximal effect. An outline of the steps: as §1
The nature of test [13]: qHTS RealTime-Glo MT Cell Viability Assay in HepG2 cells - 16 hour (AID 1224885). Further: nearly all actives have a fitted effect of over 50% in size. The procedure, abridged: as §5
The nature of test [14]: qHTS RealTime-Glo MT Cell Viability Assay in HEK293 cells - 24 hour (AID 1224886). The procedure, abridged:
as §2

Test [15] is described as follows: qHTS RealTime-Glo MT Cell Viability Assay in HEK293 cells - 8 hour (AID 1224887). An outline of the steps:
as §3

Test [16] can be described thus: A CellTox Green Cytotoxicity Assay to monitor cytotoxicity in HEK293 cells - 16 hour (AID 1224888). Further: nearly all actives have a fitted effect of over 35% in size. The procedure, abridged: as §1
Test [17] in a line: qHTS RealTime-Glo MT Cell Viability Assay in HepG2 cells - 0 hour (AID 1224889). Further: nearly all actives have a fitted effect of over 50% in size. The procedure, abridged:
as §5

Test [18] can be described thus: qHTS RealTime-Glo MT Cell Viability Assay in HEK293 cells - 0 hour (AID 1224880). An outline of the steps: as §3
Test [19] can be described thus: A CellTox Green Cytotoxicity Assay to monitor cytotoxicity in HEK293 cells - 32 hour (AID 1224881). Further: nearly all actives have a fitted effect of over 40% in size. Further: potency means the concentration at half of the fitted maximal effect. The procedure, abridged:
as §1
On the % scale 0 is the no-effect control and ±100 the full control effect.

As for `Cc1cccc(C)c1O`, the compound was called inactive in [1] and in test [7]. Also, the Potency entry in test [2], in [3], in [5], in test [6], in test [8] and in [9] was “inactive” throughout. The Potency result in test [10], in test [11], in [12], in test [13], in test [14] and in [15] was “inactive” throughout. Further, the Potency entry in test [16] and in test [17] was “inactive” each time. Also, the max response in [4] is 9.86% (inactive) and 0.971% (inactive).

Turning to `CC(C)CC(C)CC(O)CC(C)C` (stereo unspecified), the outcome in test [1] and in test [7] was inactive. The Potency entry in [2], in test [3], in test [6], in test [8], in [9] and in [18] was “inactive” throughout. The Potency entry in test [19], in [10], in [11], in test [12], in test [13] and in test [15] was “inactive” each time. Further, the Potency entry in test [16] and in test [17] was “inactive” each time. Further, the max response in test [4] is -0.631% (inactive) and 5.18% (inactive).

Regarding `Cn1cnc2c1c(=O)[nH]c(=O)n2C`, the outcome in [1] and in test [7] was inactive. Besides, the Potency result in test [2], in [3], in [6], in test [8], in test [9] and in test [19] was “inactive” throughout. Moreover, the Potency result in test [10], in test [11], in test [12], in test [13], in test [14] and in test [15] was “inactive” each time. In addition, the Potency entry in test [16] and in test [17] was “inactive” throughout. The max response in [4] was 8.97% (inactive) and 7.21% (inactive).

Turning to `COc1ccc(O)cc1`, the call in test [1] and in test [7] was inactive. The Potency entry in [2], in test [3], in [6], in [8], in test [9] and in test [10] was “inactive” in each case. Moreover, the Potency result in test [11], in test [12], in test [13], in test [15], in [16] and in test [17] was “inactive” each time. Besides, the max response in test [4] is -25.5% (inactive) and -26.5% (inactive) and -24.7% (inactive).

On to `NC(=O)NO`, for which the outcome in test [1] and in test [7] was inactive. Besides, the Potency entry in test [2], in [3], in test [5], in [6], in test [8] and in [9] was “inactive” in each case. Also, the Potency result in test [10], in test [11], in [12], in test [13], in test [15] and in test [16] was “inactive” throughout. Further, the Potency result in [17] was “inactive”. In addition, the max response in test [4] was 19.8% (inactive) and 1.62% (inactive).

On to `CC1=C(/C=C/C(C)=C/C=C/C(C)=C/C(=O)O)C(C)(C)CCC1`, for which the call in [1] and in test [7] was inactive. For the same compound, the Potency result in test [2], in test [3], in test [5], in test [6], in [8] and in test [9] was “inactive” in each case. Also, the Potency result in test [19], in [10], in test [11], in [12], in [13] and in [14] was “inactive” in each case. The Potency entry in test [15], in [16] and in [17] was “inactive” throughout. Moreover, the max response in test [4] was -20% (inactive) and -18.8% (inactive) and -12.7% (inactive).

For the compound `C1CNCCN1`, the result in [1] and in [7] was inactive. Moreover, the Potency result in [2], in test [3], in test [6], in test [8], in [9] and in [18] was “inactive” each time. The Potency entry in test [10], in test [11], in [12], in [13], in test [15] and in test [16] was “inactive” each time. Further, the Potency result in test [17] was “inactive”. For the same compound, the max response in test [4] is 0.515% (inactive) and 0.916% (inactive).

On to `CCN(CC)CCOC(=O)c1ccc(N)cc1`, for which the result in test [1] and in test [7] was inactive. For the same compound, the Potency entry in [2], in [3], in test [6], in test [8], in test [9] and in test [18] was “inactive” throughout. Further, the Potency result in [10], in test [11], in [12], in [13], in test [15] and in [16] was “inactive” each time. In [17], the Potency entry was “inactive”. Also, the max response in [4] was -6.53% (inactive) and -0.799% (inactive).

Turning to `CC(=O)/C=C/C1=C(C)CCCC1(C)C`, the compound was classed as inactive in test [1] and in test [7]. For the same compound, the Potency result in [2], in test [3], in [5], in [6], in test [8] and in test [9] was “inactive” throughout. Moreover, the Potency result in test [10], in test [11], in test [12], in test [13], in test [15] and in test [16] was “inactive” each time. Moreover, the Potency entry in test [17] is “inactive”. In addition, the max response in test [4] is -10% (inactive) and 2.42% (inactive) and 0.0931% (inactive).

With `COCC(C)N` (stereo unspecified), the result in test [1] and in test [7] was inactive. The Potency result in [2], in test [3], in test [6], in test [8], in test [9] and in [18] was “inactive” throughout. Also, the Potency entry in test [10], in test [11], in test [12], in test [13], in test [14] and in test [15] was “inactive” in each case. Moreover, the Potency result in [16] and in test [17] was “inactive” throughout. In addition, the max response in test [4] was 4.72% (inactive) and 4.68% (inactive).

As for `CC(=O)CCC(C)C`, the call in [1] and in [7] was inactive. Besides, the Potency entry in test [2] is “inactive and 24.5 µM (active)”; in [6], “inactive and 38.9 µM (active)”; in test [8] it was “inactive and 38.9 µM (active)”; in test [9], “inactive and 27.5 µM (active)”; in [19], “inactive and 34.7 µM (active)”; in test [10], “inactive and 38.9 µM (active)”. Moreover, the Potency entry in test [11] was “inactive and 38.9 µM (active)”; in [12] it was “inactive and 38.9 µM (active)”. The Potency entry in [3], in [18], in [13], in [15] and in test [17] was “inactive” throughout. Besides, in [4], the max response was -1.02% (inactive) and 1.57% (inactive).
